Source: PubChem (several laboratories)
Rows were chosen to be rich in hits. Some 4.8% of all compounds tested hit in one or more screens of this group.
ssDAF-12 act: S. stercoralis DAF-12 nuclear receptor activators, primary screen, cell-based, luminescence, HEK293, GRIP1 co-expression, lit1-tk-luc | Nuclear hormone receptor DAF-12 (Strongyloides stercoralis) | HEK293 ssDAF-12/GRIP1 lit1-tk-luc reporter; % of 3 µM dafachronic acid response | activation, % at 6.8 µM | hit rate 1% among 370,000 | AID 652126, 2013;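 active = activation above the mean over all tested compounds plus 3 SD, cut at about 0.9% in these data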;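 also: 0% = DMSO-only wells and 100% = 3 µM delta7-dafachronic acid wells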
NR1D1 modulator: modulators of Rev-erb alpha DNA binding, primary screen, biochemical, FITC-DNA, fluorescence polarization, uHTS. AID 1259318, 2017. hit rate 0.79% among 370,000. Rev-erbα–FITC-DNA binding, 90 min. activity, % at 10 µM;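 active = activity above about 14%, limit read from the data; passing the limit was not always enough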;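 also: 0% = DMSO wells with 35 nM protein and 100% = DMSO wells with 750 nM protein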
DAX1 inh-1: DAX1 (NR0B1) inhibitors, primary screen, cell-based, HEK293, Gal4-DAX1, luciferase luminescence. inhibition, % at 6.75 µM. HEK293 Gal4-DAX1 luciferase reporter. hit rate 0.99% among 340,000;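 active = inhibition above the mean over all tested compounds plus 3 SD, cut at about 4.2% in these data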;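 also: 0% = DAX1-transfected cells with DMSO and 100% = empty-vector control cells with DMSO; inhibition shows as a rise in luminescence from relieved DAX1 repression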
Target sequence (P51843 207-470 limits assumed): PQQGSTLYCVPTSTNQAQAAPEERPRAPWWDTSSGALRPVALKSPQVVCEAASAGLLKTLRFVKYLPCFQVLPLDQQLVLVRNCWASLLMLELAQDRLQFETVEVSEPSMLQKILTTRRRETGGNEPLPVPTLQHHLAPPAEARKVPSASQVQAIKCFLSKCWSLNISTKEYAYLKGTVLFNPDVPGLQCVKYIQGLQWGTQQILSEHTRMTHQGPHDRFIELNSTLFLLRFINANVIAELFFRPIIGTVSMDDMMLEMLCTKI
hcDAF-12 act: H. contortus DAF-12 nuclear receptor activators, primary screen, cell-based, luminescence, HEK293, lit1-tk-luc reporter. HEK293 hcDAF-12 lit1-tk-luc reporter; 0% DMSO, 100% Δ7-dafachronic acid. activation, % at 6.8 µM. hit rate 1.4% among 370,000;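 active = activation above the mean of all tested compounds plus 3 SD, cut at about 5.5% in these data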;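 also: 100% = response to 3 µM Δ7-dafachronic acid high control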
DAX1 inh-2: DAX1 (NR0B1) inhibitors on StAR promoter, primary screen, cell-based, luminescence, SF-1 (NR5A1), full-length DAX-1; hit rate 1.1% among 370,000; HEK293T StAR-luciferase reporter, SF-1/DAX-1 repression relief; AID 652010, 2013; inhibition, % at 6.8 µM;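 active = inhibition above the mean over all tested compounds plus 3 SD, cut at about 3.6% in these data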;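 also: 0% = DAX-1 cells with DMSO and 100% = cells lacking DAX-1 with DMSO; higher inhibition means more luminescence from relief of DAX-1 repression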
hgDAF-12 ag: H. glycines DAF-12 receptor agonists, primary screen, cell-based, luminescence, HEK293, GAL4 fusion, UAS-luciferase; Nuclear hormone receptor DAF-12 (Heterodera glycines), GAL4 fusion; HEK293 GAL4-hgDAF12 UAS-luciferase reporter, agonist luminescence; normalized to butyrate control; activation, % at 6.8 µM; hit rate 1.8% among 370,000;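 active = activation above a cutoff set at the mean of all screened compounds plus 3 SD, cut at about 10% in these data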;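 also: 0% = DMSO wells and 100% = sodium butyrate wells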
LXR ag: LXR agonists, Gal4 luciferase reporter, confirmation, counter-screen for hcDAF-12 agonist project, cell-based, luminescence, HEK293, H. contortus campaign; shares compounds with hcDAF-12 act; HEK293 Gal4-LXR tk-luc reporter, 24 h; normalized: DMSO 0%, positive control 100%; activation, % at 6.8 µM; 3,400 tested, under 10 active;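 active = mean percent activation of the reporter above a cutoff set as the average over tested compounds plus their standard deviation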
Target sequence (P55055 whole entry, looked up, the tested form may be a part): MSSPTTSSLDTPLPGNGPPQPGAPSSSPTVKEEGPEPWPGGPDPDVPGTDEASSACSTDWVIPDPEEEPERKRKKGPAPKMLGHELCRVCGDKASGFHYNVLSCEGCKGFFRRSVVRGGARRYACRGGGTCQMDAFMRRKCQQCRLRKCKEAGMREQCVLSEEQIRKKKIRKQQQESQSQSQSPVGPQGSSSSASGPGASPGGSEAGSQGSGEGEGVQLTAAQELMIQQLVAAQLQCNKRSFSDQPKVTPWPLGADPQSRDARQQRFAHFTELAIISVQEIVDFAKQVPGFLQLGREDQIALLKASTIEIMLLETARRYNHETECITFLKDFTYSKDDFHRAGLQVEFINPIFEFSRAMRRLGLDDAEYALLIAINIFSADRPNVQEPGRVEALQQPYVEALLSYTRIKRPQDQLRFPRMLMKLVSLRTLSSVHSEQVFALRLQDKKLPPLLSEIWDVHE
hcDAF12 conf: H. contortus DAF-12 receptor agonists, confirmation, cell-based, luminescence, HEK293, lit1-tk-luc, triplicate; HEK293 hcDAF-12 lit1-tk-luc reporter; % of Δ7-dafachronic acid response; hit rate 61% among 3,400; AID 743032, 2013; activation, % at 6.8 µM; shares compounds with hcDAF-12 act;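 active = mean activation across triplicate tests above the threshold derived from the earlier primary screen, cut at about 5.5% in these data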;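 also: 0% = DMSO only wells and 100% = 3 µM Δ7-dafachronic acid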
* marks the source's active call; other numbers are inactive results; nt = no result given.

SMILES | ssDAF-12 act | NR1D1 modulator | DAX1 inh-1 | hcDAF-12 act | DAX1 inh-2 | hgDAF-12 ag | LXR ag | hcDAF12 conf
COc1ccc(CNCc2cc3c(cc2[N+](=O)[O-])OCO3)cc1 | 1 | -6 | 0 | 9.4* | 1 | 3 | 0 | 0
COc1cccc2c1SCc1ccccc1C2CC(N)=O (stereo not given) | 0 | 1 | 1 | 6.8* | 1 | 0 | 0 | 3
Cc1cc(NC(=O)c2cc(-c3ccccn3)nc3ccccc23)no1 | -1 | 0 | -1 | 0 | -1 | 0 | nt | nt
Cc1ccc(C)c(Nc2nc(-c3cccnc3)cs2)c1 | -2 | 0 | 0 | 1 | 0 | 6 | nt | nt
CC(C)(C)S(=O)N1C[C@@H]2CC(=O)C=C2[C@H]1CCO (stereo not given in full) | 0 | -11 | nt | -1 | -1 | 0 | nt | nt
O=C1NC(c2ccccc2)(c2ccccc2)C(=O)N1COP(=O)(O)O | nt | -5 | nt | nt | nt | nt | nt | nt
Cc1ccccc1NC(=O)c1ccc(OCC(=O)Nc2ccccc2F)cc1 | -2 | -2 | 0 | -2 | -1 | -1 | nt | nt
COc1ccc(/C(C)=N/NC(=O)Cc2cc(=O)[nH][nH]2)cc1OC | -1 | -5 | nt | -1 | 0 | -1 | nt | nt
Cc1ccc(Nc2nnc(SCC(=O)NCCN3C(=O)CSC3=O)s2)cc1C | -1 | -7 | 0 | 12* | 2 | 11* | 0 | 3
O=S(=O)(CC1NCc2ccccc21)NCCc1ccccc1 (stereo not given) | -1 | 8 | nt | -4 | 1 | 2 | nt | nt
CCOC(=O)c1ccc2c(c1)nc(-c1ccccn1)n2CC | 0.9* | -7 | 2 | 7.6* | 2 | 8 | 1 | 8.7*
Nc1ccccc1-n1cccc1 | 1.6* | 0 | nt | 15* | 0 | 7 | 0 | 5
CC(C)=CCC[C@@]1(C(=O)O)[C@@H]2C/C=C(\C)CC/C=C(\C)CC[C@H]1[C@]1(CC2)CO1 | -1 | -1 | nt | 1 | 0 | -3 | nt | nt
Cc1ccc2ccc(C3C(=O)c4ccccc4C3=O)nc2c1 | 1.8* | 1 | 1 | 15* | 3 | 14* | 2 | 19*
CCN(CC)CCCNC(=O)c1cc2c(-c3ccc(Cl)cc3)nn(C)c2s1 | 0 | -3 | 5.5* | 6.6* | 2 | 1 | 0 | 6.7*
CCCCc1c(-c2ccccc2OC)ncn1Cc1cc(F)ccc1F | -1 | 0 | nt | -1 | 0 | -1 | nt | nt
Cc1ccc(NC(=O)C2=C(O)CCn3c2nc2ccccc23)cc1 | 1.9* | -3 | 1 | 8.9* | 0 | 4 | 0 | 5
Cc1csc(NC(=O)CSc2sc3c(O)cc(=O)[nH]c3c2C#N)n1 | 0 | -8 | -1 | 6.6* | 0 | 0 | 0 | 3
Cc1ccc(NC(=O)c2ccc(NCCN)c([N+](=O)[O-])c2)cc1 | 0 | 7 | -1 | 7.1* | 1 | 2 | 0 | 3
Cc1cc(C(=O)O)c2ccccc2n1 | -1 | -6 | 2 | 0 | 0 | -1 | nt | nt
O=C(Nc1ccc(NC(=O)c2ccc(Cl)cc2Cl)cc1)c1cccs1 | -1 | 0 | -1 | 1 | 0 | 3 | nt | nt
c1ccc(-c2nc3c(ccc4ccccc43)[nH]2)nc1 | 1 | 13 | 1 | 8.9* | 1 | 12* | 0 | 8.1*
CC1=NN(C(N)=S)C(=O)C1N=Nc1ccc(Br)cc1 (stereo not given) | 0 | 12 | 3 | 9.8* | 2 | 5 | 1 | 12*
Cc1cc(C)n(C(=O)Cn2nc(C)c(Br)c2C)n1 | -1 | 4 | 0 | 0 | 0 | 0 | nt | nt
CCOC(=O)[C@@H](CCc1ccccc1)N[C@@H](C)C(=O)N1CCC[C@H]1C(=O)O | -1 | 4 | nt | 1 | 1 | 3 | nt | nt
SMILES | ssDAF-12 act | NR1D1 modulator | DAX1 inh-1 | hcDAF-12 act | DAX1 inh-2 | hgDAF-12 ag | LXR ag | hcDAF12 conf
O=C(Cn1cc([N+](=O)[O-])cn1)NCc1cc2ccccc2[nH]1 | 0 | -2 | 0 | 8.0* | 0 | 2 | 0 | 4
Cc1ccccc1NC(=O)OC1CC2CC1[C@H]1CCCCN1[C@H]2Cc1ccccc1 (stereo not given in full) | -1 | 3 | nt | -2 | 1 | 0 | nt | nt
COc1ccccc1C(=O)NNC(=O)c1cccc(F)c1 | 1.2* | 1 | 0 | 10* | 3.9* | 7 | 1 | 11*
COc1cccc(CNC(=O)Cn2c(-c3ccccc3)cc(C(C)=O)c2C)c1OC | -1 | -2 | nt | -1 | 0 | -2 | nt | nt
C[C@H]1[C@@H](OC(=O)N2CCOCC2)CC[C@@]23CCCN2C(=O)CCC[C@@H]13 | -2 | 2 | nt | 0 | nt | 1 | nt | nt
O=C(Nc1cccnc1Cl)c1cc2ccccc2o1 | 2.8* | -1 | 4.2* | 9.3* | 3 | 12* | 1 | 5
C(=C\c1ccco1)/c1ccc2ccccc2n1 | 0 | -11 | nt | 7.3* | 1 | 2 | 1 | 13*
Cc1cc(N=Nc2ccc(C)c(N=Nc3cc(C)c(N)cc3N)c2)c(N)cc1N | 0 | 15 | 2 | 7.3* | 2 | 13* | 2 | 12*
O=C(COC(=O)c1n[nH]c2ccccc12)Nc1ccccc1F | 1.8* | 7 | 2 | 6.8* | 2 | 7 | 1 | 8.2*
COC(=O)c1ccc(OCC(=O)Nc2ccccc2C(=O)NC2CC2)cc1 | -1 | 1 | 1 | 0 | -1 | -3 | nt | nt
O=C(NCc1ccccc1)C(c1cc2ccccc2o1)n1c(=O)c(-c2cc3ccccc3[nH]2)nc2ccccc21 (stereo not given) | 1.8* | 6 | nt | 9.2* | 3 | 6 | 0 | 7.0*
COC(=O)c1ccc(CN2C(=O)[C@]3(OCCC=C[C@H]3C)c3cc(OC)ccc32)cc1 | -1 | 2 | nt | 1 | 2 | -1 | nt | nt
O=C(/C=C/c1cnc2ccccc2n1)NC12CC3CC(CC(C3)C1)C2 | 0 | 1 | 1 | 11* | 3 | 7 | 2 | 10*
